High-throughput results: PubChem, National Center for Advancing Translational Sciences (NCATS)
RORg inh: ROR gamma (mouse) transcription inhibition; Drosophila S2 Gal4-RORgamma UAS-luciferase reporter, 20 h; Potency, µM (top dose mostly 53.6 µM), without a hit: at the top dose activity change, negative = inhibition, actives largely listed as inhibitors; 5.4% of 310,000 active; further: potency means the concentration at half of the fitted maximal effect; on the % scale 0 is the no-effect control and ±100 the full control effect; nearly all actives have a fitted effect of over 60% in size
Target sequence (P51450 whole entry, looked up, the tested form may be a part): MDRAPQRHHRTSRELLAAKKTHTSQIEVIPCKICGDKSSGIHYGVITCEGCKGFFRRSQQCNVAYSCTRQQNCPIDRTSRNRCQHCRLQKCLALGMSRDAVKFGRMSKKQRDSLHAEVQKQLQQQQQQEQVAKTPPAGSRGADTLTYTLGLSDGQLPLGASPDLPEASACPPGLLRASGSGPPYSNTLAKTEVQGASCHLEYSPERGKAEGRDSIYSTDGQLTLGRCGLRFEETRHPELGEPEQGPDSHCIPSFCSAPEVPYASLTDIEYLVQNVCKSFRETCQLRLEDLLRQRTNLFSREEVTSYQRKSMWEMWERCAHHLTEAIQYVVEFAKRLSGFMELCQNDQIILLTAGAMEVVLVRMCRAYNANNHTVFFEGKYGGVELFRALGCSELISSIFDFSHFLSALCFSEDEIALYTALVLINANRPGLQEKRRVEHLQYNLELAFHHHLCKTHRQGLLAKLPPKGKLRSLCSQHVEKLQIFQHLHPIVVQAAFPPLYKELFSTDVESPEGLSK
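Read-out: Photinus luciferase luminescence; inhibitors lower reporter signal. Insect Schneider cells with Gal4-ROR gamma fusion under metallothionein promoter, UAS reporter; 700 uM final copper sulfate induction, 20 hr, ambient temperature.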
IL-1B inflam inh: blocks inflammasome-driven IL-1 beta release; activity change, % at 57.5 µM; AID 743279; THP-1 LPS/ATP IL-1B secretion, AlphaLISA, 16 h; stronger effect = lower value; 4.7% of 360,000 active; in the data active means activity change below about -50%; inconclusive means mostly about -30% to -49%; further: on the % scale 0 is the no-effect control and ±100 the full control effect
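Secreted IL-1B measured by AlphaLISA bead assay after 16 h compound exposure of THP-1 cells; compounds (final up to 57.5 uM) added 1 h before LPS (250 ng/mL) and ATP (1.25 mM) stimulation; lower signal means less secretion.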
VP16 counter: inhibits Gal4-VP16 luciferase reporter, ROR gamma counter-screen; AID 2546; Potency, µM (titrated, usually from 53.6 µM), without a hit: at the highest dose activity, negative = inhibition, hits mostly inhibitors; Drosophila S2 Gal4-VP16 UAS-luciferase, luminescence, 20 h; 3.5% of 310,000 active;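 further: Gal4-VP16 expression switched on by copper sulfate through the metallothionein promoter; potency means the concentration at half of the fitted maximal effect; on the % scale 0 is the no-effect control and ±100 the full control effect; nearly all actives have a fitted effect of over 50% in size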
SW480 rereplic: DNA re-replication induction in SW480 cells. AID 624297. Potency, µM (doses to about 46.1 µM), without a hit: top-dose re-replication activation, most hits filed as activators. 1.8% of 340,000 active. SW480 DNA re-replication, Hoechst DNA content imaging, 48 h; further: potency means the concentration at half of the fitted maximal effect; % of control where 0% means no effect; nearly all actives have a fitted effect of over 55% in size
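Cells (250 per well) received 23 nL compound or DMSO by pin tool and were kept 48 hr at 37 C, 5% CO2. Nuclei were then stained with Hoechst for 40 min and scanned for DNA content.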
MCF10A rerep: inducers of DNA re-replication in MCF 10A breast cells. MCF 10A DNA re-replication, Hoechst nuclear intensity, 48 h. Potency, µM (series often up to 46.1 µM), without a hit: at the top dose activity, positive = re-replication, most hits filed as activators. 2.9% of 350,000 active. AID 624296; further: potency means the concentration at half of the fitted maximal effect; % of control where 0% means no effect; nearly all actives have a fitted effect of over 50% in size
* marks the source's active call; other numbers are inactive results; ? = inconclusive; · = no result shown; [ ] = dose if it differs, or a comment. Rows were chosen to be rich in hits. Some 11% of all compounds tested hit in one or more screens of this group. Unless noted, the call rests on the fitted dose curve; in most records, active means well fitted curve in the direction sought with a large enough effect; inconclusive means small, poorly fitted or top-dose-only effect, or another doubt; inactive means no such curve, though single readings can be large; an effect the other way counts as inactive or inconclusive.

SMILES	RORg inh	IL-1B inflam inh	VP16 counter	SW480 rereplic	MCF10A rerep
COc1cc(SC)ccc1C(=O)Nc1ccccc1	-8%	-7	-9%	?	1%
CC(C)(C)OC(=O)N(Cc1ccccc1)Cc1ccccc1OCc1ccc(NC(=O)C2CCC2)cc1	·	-68*	·	?	?
CCCCn1c(N)c(N(CCOC)C(=O)C2CCN(C(=O)c3ccc(F)cc3)CC2)c(=O)[nH]c1=O	·	1	·	5%	0%
CC(=O)c1ccc(-n2c(=O)[nH]c(=O)c3c(N)c(C(=O)c4ccc(Cl)cc4)sc32)cc1	-3%	179	?	18µM*	?
Cc1cccc(NC(=O)c2nc[nH]c2C(=O)NCCCCCNC(=O)OC(C)(C)C)c1	·	-75*	·	?	-3%
COC(=O)/C=C1\OCc2ccccc21	·	15	·	·	·
O=C(/C=C/c1ccccc1Cl)OCC(=O)N1CCc2ccccc21	·	16	·	·	·
COc1ccc(NC(=O)C2CCCN(S(=O)(=O)c3cccc4nonc34)C2)cc1 (stereo unspecified)	6%	8	7%	?	15µM*
CCC1CCCCN1C(=S)NC(=O)c1cc(Br)ccc1Cl (stereo unspecified)	·	23	·	-8%	0%
CC(C)(C)OC(=O)NCC1CCC(C(=O)NC[C@H](CC(=O)O)c2ccc(Cl)cc2)CC1 (stereo partly specified)	15%	-4	3%	4%	3%
Cc1ccccc1NS(=O)(=O)c1ccc(C(=O)NNC(=O)c2ccccc2O)cc1	·	22	·	15µM*	5%
CCOc1cccc(-c2cc(C(=O)N3N=C(C)CC3(O)C(F)F)c3ccccc3n2)c1 (stereo unspecified)	43%	-64*	9%	16%	12%
CCCCCOc1ccc(Br)cc1/C(C)=N/NC1=NCCN1	2.5µM*	-103*	?	3.3µM*	3.3µM*
CC1=CCC2C(=O)N(C(C)c3ccccc3)C(=O)C2C1 (stereo unspecified)	6%	-7	4%	1%	1%
COc1ccc(C2C=C(c3ccccc3)Nc3nnnn32)cc1 (stereo unspecified)	7%	2	1%	14%	4%
Cc1ccc(C2(C)NC(=O)N(CC(=O)Nc3nc(-c4ccccn4)cs3)C2=O)cc1 (stereo unspecified)	·	-104*	·	?	25%
CCc1nc(N2CCN(C(=O)c3ccco3)CC2)c2c3c(sc2n1)CCCC3	-12%	-20	-13%	0%	28%
COc1cc(CNC(C)(C)CO)cc(Br)c1OCc1ccc(Cl)cc1Cl	-26%	?	?	18%	18µM*
CN(C)Cc1c(O)ccc2occ(C(=O)c3ccc(F)cc3)c12	?	-54*	-11%	-5%	2%
CCc1nnc(N/N=C/c2cc(Br)c(O)cc2O)n1N	10µM*	43	11µM*	26%	3%
Clc1ccc(C[n+]2cc(-c3ccccc3)n3c2CCC3)cc1Cl	18%	-67*	-8%	2%	2%
Cc1cc(C)c(OCCCNC2CCCC2)c(Br)c1	-24%	-55*	-11%	19%	0%
CCCCC[C@H](C)N1C[C@@H](COCc2ccccc2)Oc2cc(N3CCC[C@@H]3COC)ccc2S1(=O)=O	·	42	·	·	·
Cc1nnc(N/N=C/c2cccc(C(F)(F)F)c2)n1N	-38%	29	?	22%	?
Cc1[nH]c(=S)sc1Cc1ccc(F)cc1	4µM*	44	10µM*	4%	3%
SMILES	RORg inh	IL-1B inflam inh	VP16 counter	SW480 rereplic	MCF10A rerep
CCOC(=O)c1c2ccc(OCC(=O)NN)cc2n2ccccc12	-1%	?	-1%	-11%	16µM*
CC(C)(C)OC(=O)N1CCC(C(=O)Nc2cccc(C(=O)N3CCCCC3)c2)CC1	·	-4	·	-13%	4%
O=[N+]([O-])c1ccccc1/C=C/C=N/n1c(-c2ccccc2F)n[nH]c1=S	14µM*	7	-3%	-7%	1%
Cn1c(NCCOc2ccccc2Cl)nc2cc(-c3ccc(F)cc3)sc2c1=O	·	1	·	·	·
CC1C(=O)N(Cc2cn(Cc3ccco3)nn2)CCS(=O)(=O)N1Cc1ccc(-c2ccccc2C(F)(F)F)cc1 (stereo unspecified)	·	-60*	·	·	·
O=C(CSCc1ccccc1)N1CCN(Cc2ccc3c(c2)OCO3)CC1	8%	?	5%	-15%[9.22 µM]	4%
